Laboratory results published in PubChem BioAssay AID588689 (Southern Research Specialized Biocontainment Screening …, 2011).
Hit rate of the full screen: of about 340,000 compounds, about 1,000 (0.29%) were called active. Cut-off read from the data, not from the text of the source: inconclusive = inhibition above about 29% without an active follow-up result; inactive = below that. These entries were drawn from the full list. Entries with a potency or affinity are not part of this list.

Biological target: Genome polyprotein (Dengue virus type 2 (strain 16681-PDK53)) (UniProt P29991)
Assay: Dengue-2 NS5 methyltransferase inhibitors, primary screen, biochemical, confirmation dose response (AID 588689)
Details: Dengue-2 NS5 methyltransferase capping enzyme assay, at 25 µM, stronger effect = higher value
[1] = measured here: pilot screen replicate inhibition

Chain of Genome polyprotein (Dengue virus type 2 (strain 16681-PDK53)) (P29991 whole entry, looked up): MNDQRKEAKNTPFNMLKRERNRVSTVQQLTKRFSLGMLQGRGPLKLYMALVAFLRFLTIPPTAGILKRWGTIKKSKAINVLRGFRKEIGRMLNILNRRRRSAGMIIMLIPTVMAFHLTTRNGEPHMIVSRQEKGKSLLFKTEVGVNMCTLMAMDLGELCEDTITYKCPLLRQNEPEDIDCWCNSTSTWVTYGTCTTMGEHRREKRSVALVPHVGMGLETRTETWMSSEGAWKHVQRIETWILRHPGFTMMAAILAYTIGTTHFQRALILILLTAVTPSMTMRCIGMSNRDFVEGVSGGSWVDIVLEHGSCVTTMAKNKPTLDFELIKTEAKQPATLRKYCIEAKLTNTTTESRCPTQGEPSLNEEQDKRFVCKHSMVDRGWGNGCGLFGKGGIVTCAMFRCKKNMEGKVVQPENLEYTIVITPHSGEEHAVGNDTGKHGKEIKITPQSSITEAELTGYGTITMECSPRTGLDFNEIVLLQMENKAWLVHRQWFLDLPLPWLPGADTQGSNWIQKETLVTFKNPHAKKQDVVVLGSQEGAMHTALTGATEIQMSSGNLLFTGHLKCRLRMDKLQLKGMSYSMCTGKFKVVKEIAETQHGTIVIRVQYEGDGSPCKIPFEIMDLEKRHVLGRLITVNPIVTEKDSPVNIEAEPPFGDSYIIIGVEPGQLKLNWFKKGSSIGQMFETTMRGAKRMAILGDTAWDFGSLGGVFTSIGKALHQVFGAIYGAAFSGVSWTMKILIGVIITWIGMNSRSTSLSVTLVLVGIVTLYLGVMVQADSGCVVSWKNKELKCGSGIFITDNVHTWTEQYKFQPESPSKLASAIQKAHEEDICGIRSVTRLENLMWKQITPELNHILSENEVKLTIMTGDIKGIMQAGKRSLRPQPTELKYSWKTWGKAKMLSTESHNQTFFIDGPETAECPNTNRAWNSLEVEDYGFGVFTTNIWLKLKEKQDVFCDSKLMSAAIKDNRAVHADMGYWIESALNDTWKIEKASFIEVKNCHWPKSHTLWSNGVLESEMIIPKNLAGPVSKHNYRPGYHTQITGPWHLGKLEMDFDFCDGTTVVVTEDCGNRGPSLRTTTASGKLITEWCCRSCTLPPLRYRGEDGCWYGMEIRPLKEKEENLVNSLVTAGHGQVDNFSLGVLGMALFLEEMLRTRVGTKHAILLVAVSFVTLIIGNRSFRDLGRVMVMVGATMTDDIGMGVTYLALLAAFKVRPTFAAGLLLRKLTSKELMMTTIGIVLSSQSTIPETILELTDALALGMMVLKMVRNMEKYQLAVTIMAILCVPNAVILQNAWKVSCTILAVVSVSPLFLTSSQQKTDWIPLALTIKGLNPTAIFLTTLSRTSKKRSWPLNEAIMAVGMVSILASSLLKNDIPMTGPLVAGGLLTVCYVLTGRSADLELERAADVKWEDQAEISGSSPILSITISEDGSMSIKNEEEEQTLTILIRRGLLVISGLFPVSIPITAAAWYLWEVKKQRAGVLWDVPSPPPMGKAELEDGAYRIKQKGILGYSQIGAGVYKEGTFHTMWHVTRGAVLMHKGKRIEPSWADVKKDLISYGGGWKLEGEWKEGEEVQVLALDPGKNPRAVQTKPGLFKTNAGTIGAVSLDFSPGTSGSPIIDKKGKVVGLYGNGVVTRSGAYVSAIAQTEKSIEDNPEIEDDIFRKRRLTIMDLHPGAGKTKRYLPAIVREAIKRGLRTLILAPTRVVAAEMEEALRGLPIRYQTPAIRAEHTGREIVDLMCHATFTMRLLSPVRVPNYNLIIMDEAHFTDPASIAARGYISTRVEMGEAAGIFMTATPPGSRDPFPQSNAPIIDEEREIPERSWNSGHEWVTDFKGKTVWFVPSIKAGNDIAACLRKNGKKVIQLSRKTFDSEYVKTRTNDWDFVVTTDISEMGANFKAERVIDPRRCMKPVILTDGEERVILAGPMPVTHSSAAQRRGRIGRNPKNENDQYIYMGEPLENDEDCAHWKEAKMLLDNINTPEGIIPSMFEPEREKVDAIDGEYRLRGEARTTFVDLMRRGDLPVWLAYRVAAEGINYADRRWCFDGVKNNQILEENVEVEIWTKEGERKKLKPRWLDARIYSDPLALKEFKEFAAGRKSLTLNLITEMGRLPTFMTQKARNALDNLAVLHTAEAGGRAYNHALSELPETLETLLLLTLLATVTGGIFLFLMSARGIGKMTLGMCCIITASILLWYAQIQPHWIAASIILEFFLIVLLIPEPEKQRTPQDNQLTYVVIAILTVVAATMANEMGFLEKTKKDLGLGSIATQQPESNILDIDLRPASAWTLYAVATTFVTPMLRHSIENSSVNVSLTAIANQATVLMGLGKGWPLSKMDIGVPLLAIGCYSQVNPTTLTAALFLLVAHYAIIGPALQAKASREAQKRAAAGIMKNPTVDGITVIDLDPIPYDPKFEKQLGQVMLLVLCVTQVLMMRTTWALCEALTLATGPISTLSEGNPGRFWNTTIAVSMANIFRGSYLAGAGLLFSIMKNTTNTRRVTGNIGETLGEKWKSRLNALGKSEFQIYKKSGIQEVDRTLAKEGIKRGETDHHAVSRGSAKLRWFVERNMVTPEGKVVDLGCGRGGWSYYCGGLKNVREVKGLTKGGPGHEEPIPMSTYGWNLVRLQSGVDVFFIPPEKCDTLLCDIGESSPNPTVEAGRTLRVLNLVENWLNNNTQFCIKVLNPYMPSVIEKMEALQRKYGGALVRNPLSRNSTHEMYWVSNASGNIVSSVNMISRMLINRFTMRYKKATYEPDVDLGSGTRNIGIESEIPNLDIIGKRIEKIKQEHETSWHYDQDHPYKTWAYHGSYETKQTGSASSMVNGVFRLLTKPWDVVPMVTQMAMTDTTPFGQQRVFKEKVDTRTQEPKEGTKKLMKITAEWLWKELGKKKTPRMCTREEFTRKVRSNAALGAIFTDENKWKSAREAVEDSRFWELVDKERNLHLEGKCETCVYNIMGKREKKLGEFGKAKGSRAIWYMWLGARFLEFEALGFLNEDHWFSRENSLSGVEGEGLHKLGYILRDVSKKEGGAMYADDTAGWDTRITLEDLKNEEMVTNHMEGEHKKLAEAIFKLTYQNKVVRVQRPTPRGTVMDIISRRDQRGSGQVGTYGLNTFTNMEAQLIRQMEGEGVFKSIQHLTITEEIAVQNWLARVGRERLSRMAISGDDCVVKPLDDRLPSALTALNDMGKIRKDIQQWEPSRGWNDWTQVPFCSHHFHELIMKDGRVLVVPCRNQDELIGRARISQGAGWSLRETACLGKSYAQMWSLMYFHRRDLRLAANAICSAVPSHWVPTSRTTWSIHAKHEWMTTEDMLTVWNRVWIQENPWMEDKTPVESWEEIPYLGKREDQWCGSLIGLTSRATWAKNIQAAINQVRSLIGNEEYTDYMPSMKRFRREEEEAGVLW

SMILES	inhibition	inhibition [1] [%]
N#C/C(=C\c1ccc([N+](=O)[O-])cc1)C(=O)Nc1ccccc1O	8.94% (inactive)	–
Brc1ccc(-c2nnc3n2CCCCC3)cc1	-4.77% (inactive)	–
Cc1ccccc1CSCCNC(=O)COc1ccc(Cl)cc1	-3.24% (inactive)	–
Cc1occc1C(=O)NNC(=O)c1ccccc1[N+](=O)[O-]	1.62% (inactive)	–
CCC(=O)N1CCc2cc(Br)cc(S(=O)(=O)NCc3ccco3)c21	0% (inactive)	–
O=C(O)c1ccccc1C(=O)c1ccc(Cl)cc1	1.15% (inactive)	–
O=C1OC(c2ccc(Cl)cc2)/C(=C(/O)c2ccccc2)C1=O (configuration not stated)	28.1% (inactive)	–
CC(=O)C1=C(O)C(=O)OC1c1ccc(C)cc1 (configuration not stated)	-9.38% (inactive)	–
CC(=O)C1=C(O)C(=O)OC1c1ccc(Cl)cc1 (configuration not stated)	-3.11% (inactive)	–
CC(=O)Nc1ccc(S(=O)(=O)N2CCC(N3CCCCCC3)CC2)cc1	-3.4% (inactive)	–
CCOc1ccc(NC(=O)C2=NN(c3ccccc3)C(=O)CC2)cc1S(=O)(=O)N1CCCCC1	-4.38% (inactive)	–
COc1cccc(N2CC(O)Cn3c2nc2c3c(=O)[nH]c(=O)n2C)c1 (configuration not stated)	-3.08% (inactive)	–
COc1ccc(NC(=O)c2ccc(S(=O)(=O)N3CC(C)OC(C)C3)cc2)cc1 (configuration not stated)	3.36% (inactive)	–
CN(CC(=O)Nc1ccc(S(=O)(=O)N(C)C)cc1)Cc1ccc(C(F)(F)F)cc1	2.22% (inactive)	–
Nc1ccc(-c2ccc(N)c([N+](=O)[O-])c2)cc1[N+](=O)[O-]	-9.54% (inactive)	–
O=C(c1cc(O)c(O)c([N+](=O)[O-])c1)c1ccccc1F	-7.33% (inactive)	–
Nc1ccc(N=Nc2ccccc2)cc1[N+](=O)[O-]	-3.11% (inactive)	–
O=[N+]([O-])c1cccc(C=Nc2cccc3ccccc23)c1O	14.3% (inactive)	–
O=[N+]([O-])c1ccccc1N=Nc1ccc(O)cc1	0% (inactive)	–
COc1cc(CN(C)Cc2cccc3ccccc23)cc([N+](=O)[O-])c1O	11.1% (inactive)	0.595
Cc1cc(Nc2ccccc2C(=O)O)n2ncnc2n1	6.29% (inactive)	–
Cn1c(N)c(S(=O)(=O)N2CCN(c3ccccc3F)CC2)c(=O)n(C)c1=O	-7.15% (inactive)	–
CC(C)CC(=O)Nc1ccc(C(=O)COC(=O)C2CCC2)cc1	-0.65% (inactive)	–

SMILES	inhibition	inhibition [1] [%]
O=C1C2C3C=CC(C4CC34)C2C(=O)N1Cc1ccco1 (configuration not stated)	-2.18% (inactive)	–
CSCCC(NS(=O)(=O)c1ccc(F)cc1)C(=O)NCc1ccc(S(N)(=O)=O)cc1 (configuration not stated)	3.04% (inactive)	–
C=CCn1c(SCC(=O)NC2CCCC2)nnc1-c1ccncc1	-3.89% (inactive)	–
Cc1ccccc1NC1=C/C(=N\S(=O)(=O)c2cccs2)c2ccccc2C1=O	63.2% (inactive)	–
Cc1ccc(NC2=C/C(=N/S(=O)(=O)c3cccs3)c3ccccc3C2=O)cc1	1.1% (inactive)	–
CCc1ccc(S(=O)(=O)/N=C2\C=C(Nc3ccc(O)cc3)C(=O)c3ccccc32)cc1	8.96% (inactive)	–
Cc1ccc(S(=O)(=O)Nc2ccc3ncccc3c2[N+](=O)[O-])cc1	-1.93% (inactive)	–
Cc1cc(C)c(S(=O)(=O)/N=C2\C=C(NS(=O)(=O)c3ccccc3)C(=O)c3ccccc32)c(C)c1	25.3% (inactive)	–
Cc1ccc(S(=O)(=O)Nc2ccc3cc([N+](=O)[O-])ccc3c2[N+](=O)[O-])cc1	-2.33% (inactive)	–
CCc1ccc(S(=O)(=O)Nc2ccccn2)cc1	-5.27% (inactive)	-6.09
Cc1ccc(Nc2nnc(SC(C)C(=O)NCC3CCCO3)s2)cc1C (configuration not stated)	4.44% (inactive)	–
CCc1ccc(N(C(=O)C(F)(F)F)C(C(=O)NC2CCCCC2)c2ccncc2)cc1 (configuration not stated)	0.69% (inactive)	–
Cc1n[nH]c(C)c1CCCCOc1ccccc1[N+](=O)[O-]	-3.29% (inactive)	-1.21
CSc1nnc(C)c(=O)n1COC(=O)COc1ccccc1F	9.2% (inactive)	–
COc1ccc(CCn2c(C)c(C(C)=O)c3cc(OC(=O)c4ccco4)ccc32)cc1OC	-1.6% (inactive)	–
COc1ccccc1-n1c(CNC(=O)c2ccc(S(=O)(=O)N3CCOCC3)cc2)n[nH]c1=S	-4.46% (inactive)	–
C=C(C)CN1C(=O)c2ccccc2C1=O	2.04% (inactive)	–
CC(=O)N1N=C(c2ccc(C)o2)CC1c1ccc(Br)cc1 (configuration not stated)	-4.86% (inactive)	–
COc1cc2c(cc1OC)C(COc1cccc(C(F)(F)F)c1)NCC2 (configuration not stated)	6.97% (inactive)	–
CCCCOc1ccc(C(=O)NCC(=O)NC2CC2)cc1	1.44% (inactive)	–
CCOC(=O)c1nc[nH]c1C	-4.86% (inactive)	–
Cc1ccc(S(=O)(=O)/N=C2\C=C(NS(=O)(=O)c3ccccc3)C(=O)c3ccccc32)c(C)c1	13.1% (inactive)	–
COc1ccc(S(=O)(=O)/N=C2\C=C(Nc3ccc(O)cc3)C(=O)c3ccccc32)cc1	10.3% (inactive)	–

SMILES	inhibition	inhibition [1] [%]
Cc1ccc(S(=O)(=O)Nc2ccccc2C(N)=O)cc1	-8.11% (inactive)	-8.21
CC(C)c1ccc(-c2csc3nc[nH]c(=O)c23)cc1	-4.66% (inactive)	–
CC(=O)OC1(C)C=Cc2ccccc2C1=NS(=O)(=O)c1ccccc1 (configuration not stated)	4% (inactive)	–
Cc1ccc(NC2=C/C(=N\S(=O)(=O)c3cccs3)c3ccccc3C2=O)c(C)c1	12.8% (inactive)	–
Cc1ccc(S(=O)(=O)Nc2ccccc2-c2ccccc2)cc1	-9.37% (inactive)	–
CN1C/C(=N\S(=O)(=O)c2ccccc2)N(C)C1=O	-4.44% (inactive)	–
O=[N+]([O-])c1cc(C(F)(F)F)ccc1-n1nnc2ccccc21	1.31% (inactive)	–
Cc1cc2cc(CNC(=O)Nc3cccc(Cl)c3)ccc2n1C	22.2% (inactive)	–
COCCNc1nnc(SCC(=O)NC(=O)c2ccc(Cl)cc2)s1	2.89% (inactive)	–
COc1ccc(OC)c(NC(=O)c2cccc(N3C(=O)C4C5CCC(C5)C4C3=O)c2)c1 (configuration not stated)	-6.74% (inactive)	–
CCOC(=O)CCC(NC(=O)CCC(=O)NC(CCC(=O)OCC)C(=O)OCC)C(=O)OCC (configuration not stated)	-7.26% (inactive)	–
O=C(CNC(=O)c1ccccc1F)NCCN1C(=O)S/C(=C\c2ccc3c(c2)OCO3)C1=O	-1.45% (inactive)	–
O=C(c1ccc(CS(=O)c2ccc(F)cc2)o1)N1CCN(C2CCCCC2)CC1 (configuration not stated)	-10.8% (inactive)	–
Cc1[nH]c(=O)[nH]c(=O)c1CSc1nnc([C@@H](NC(=O)OC(C)(C)C)C(C)C)o1	0.56% (inactive)	–
C/C(=N\NS(=O)(=O)c1ccc(C(C)(C)C)cc1)c1ccccc1	-0.98% (inactive)	–
CC(C)(C)c1ccc(S(=O)(=O)Nc2ccccn2)cc1	2.21% (inactive)	–
COC(=O)C(C(C)=O)C1=C/C(=N\S(=O)(=O)c2ccc(C)cc2)c2ccccc2C1=O (configuration not stated)	-8.06% (inactive)	–
Cc1ccc(S(=O)(=O)/N=C2\C=C(Nc3ccc(O)cc3)C(=O)c3ccccc32)cc1	-0.74% (inactive)	–
O=C(CCN1C(=O)C2CC=CCC2C1=O)Nc1cccc(S(=O)(=O)N2CCCCC2)c1 (configuration not stated)	0% (inactive)	–
NC(=O)CSc1nnc(-c2cccs2)n1-c1ccccc1	-6.45% (inactive)	–
COCCN(C(=O)COC(=O)CCSc1ccc(F)cc1)c1c(N)n(Cc2ccccc2)c(=O)[nH]c1=O	-5.13% (inactive)	–
COC(=O)C1(C(=O)OC)C(C(=O)c2ccccc2)C1c1ccccc1 (configuration not stated)	5.57% (inactive)	–
COc1cc(SC)ccc1C(=O)Nc1cccc(S(=O)(=O)NC2=NCCCCC2)c1	-1.45% (inactive)	–

SMILES	inhibition	inhibition [1] [%]
CCc1nc2ccc(C(=O)NCCc3ccco3)cc2nc1CC	-11.5% (inactive)	–
COc1ccc2nc3ccccc3nc2c1	18.8% (inactive)	–
COCCNC(=O)Nc1ccc2nc(-c3cccs3)c(-c3cccs3)nc2c1	-17.7% (inactive)	–
O=C(Nc1ccc(N2CCOCC2)cc1)Nc1ccc2nc(-c3ccco3)c(-c3ccco3)nc2c1	13.6% (inactive)	–
O=C(Nc1cccc(C(F)(F)F)c1)c1ccc2nc(-c3ccco3)c(-c3ccco3)nc2c1	21.6% (inactive)	–
O=C(Nc1ccc(N2CCOCC2)cc1)c1ccc2nc(-c3ccco3)c(-c3ccco3)nc2c1	3.24% (inactive)	–
COc1ccc2nc3c(nc2c1)CCCC3	-8.49% (inactive)	–
CCCNC(=O)c1ccc2nc(-c3ccccc3)c(-c3ccccc3)nc2c1	-0.8% (inactive)	–
Cc1ccccc1NC(=O)Cc1cccs1	-7.91% (inactive)	-5.49
COc1cc2c(cc1OC)CC(C(=O)NCc1ccccc1)NC2 (configuration not stated)	-4.57% (inactive)	–
O=C(C1CCCN(S(=O)(=O)c2ccccc2)C1)N1CCN(c2ccccc2)CC1 (configuration not stated)	-6.74% (inactive)	–
CCN(CC)C(=O)C1CCCN(C(=O)Nc2ccccc2)C1 (configuration not stated)	-0.8% (inactive)	–
CN(/N=C/c1ccc2c(c1)OCO2)c1ccccc1	-8.15% (inactive)	–
COc1cccc(-c2ncc3ccccc3c2COC(=O)c2cccs2)c1	-7.94% (inactive)	–
O=C(c1ccco1)N1CCN(S(=O)(=O)c2cccc(C(F)(F)F)c2)CC1	0% (inactive)	–
CCc1nc2ccc(C(=O)NCc3ccco3)cc2nc1CC	-6.11% (inactive)	–
Cc1nc2ccc(C(=O)O)cc2nc1C	-2.96% (inactive)	–
O=C(Nc1ccccc1)c1ccc2nc(-c3ccco3)c(-c3ccco3)nc2c1	44.6% (inactive)	–
COc1ccc(-c2nc3ccc(C(=O)NCCCN4CCOCC4)cc3nc2-c2ccc(OC)cc2)cc1	-9.54% (inactive)	–
O=C(c1ccccc1)c1ccc2nc(-c3ccco3)c(-c3ccco3)nc2c1	51.1% (inactive)	–
O=C(O)c1ccc2nc(-c3ccccc3)c(-c3ccccc3)nc2c1	-2.57% (inactive)	–
O=C(c1ccc2nc(-c3ccco3)c(-c3ccco3)nc2c1)N1CCN(c2ccccc2)CC1	0% (inactive)	–
O=C(NCCc1ccccc1)c1ccc2nccnc2c1	0% (inactive)	–
